From PubChem BioAssay (Tox21)
Where “and” joins values, the source holds several entries; their conditions need not be identical. Equal values may be shown once. Unmarked numbers belong to inactive results. Inconclusive results are not listed. Entries that show only a call come without a potency. Calls of active or inactive are those of the source. Unless noted, calls come from the whole dose curve; as a rule, active = well fitted curve in the direction sought with a large enough effect in the repeat runs; inconclusive = weak or mixed curves; inactive = no such curve, though single readings can be large; an effect the other way counts as inactive or inconclusive.

Key:
[1] = biological target: Luciferin 4-monooxygenase (Photinus pyralis) (UniProt P08659); assay: qHTS assay to identify small molecule inhibitors of firefly luciferase (AID 1224835); note: nearly all actives have a fitted effect of over 25% in size; note: potency is the fitted concentration of half-maximal effect
Sequence of Luciferin 4-monooxygenase (Photinus pyralis) (P08659 whole entry, looked up): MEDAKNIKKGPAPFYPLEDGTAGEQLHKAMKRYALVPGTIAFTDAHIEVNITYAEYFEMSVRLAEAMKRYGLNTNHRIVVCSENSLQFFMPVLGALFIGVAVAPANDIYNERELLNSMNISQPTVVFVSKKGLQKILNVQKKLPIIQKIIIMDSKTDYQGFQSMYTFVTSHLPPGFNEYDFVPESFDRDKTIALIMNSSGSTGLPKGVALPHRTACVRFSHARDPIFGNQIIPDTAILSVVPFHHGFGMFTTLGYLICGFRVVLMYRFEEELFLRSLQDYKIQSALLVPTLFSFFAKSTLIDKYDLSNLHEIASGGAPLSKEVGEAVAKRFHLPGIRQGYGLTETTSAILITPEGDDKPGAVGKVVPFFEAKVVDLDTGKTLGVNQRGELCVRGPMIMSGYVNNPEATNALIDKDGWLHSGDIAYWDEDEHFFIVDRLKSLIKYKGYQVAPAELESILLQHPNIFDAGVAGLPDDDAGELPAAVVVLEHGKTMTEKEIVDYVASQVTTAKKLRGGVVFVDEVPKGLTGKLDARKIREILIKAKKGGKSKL
Procedure, shortened: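 Quantitative HTS format; KM concentrations of both substrates. Purified P. pyralis FLuc activity quantified from luminescence images.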

[2] = qHTS assay to identify small molecule antagonists of the constitutive androstane receptor (CAR) signaling pathway - cell viability counter screen (AID 1224837); note: nearly all actives have a fitted effect of over 45% in size; note: potency is the fitted concentration of half-maximal effect
Procedure, shortened: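 HepG2 cells stably carrying hCAR and CYP2B6-2.2kb reporter, stimulated with 50 nM CITCO and compounds at 15 concentrations for 23 h at 37 C. Viability measured by CellTiter-Fluor fluorescence.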

[3] = biological target: Nuclear receptor subfamily 1 group I member 3 (Homo sapiens) (UniProt Q14994); assay: qHTS assay to identify small molecule antagonists of the constitutive androstane receptor (CAR) signaling pathway (AID 1224838); note: nearly all actives have a fitted effect of over 40% in size; note: potency is the fitted concentration of half-maximal effect
Sequence of Nuclear receptor subfamily 1 group I member 3 (Homo sapiens) (Q14994 whole entry, looked up): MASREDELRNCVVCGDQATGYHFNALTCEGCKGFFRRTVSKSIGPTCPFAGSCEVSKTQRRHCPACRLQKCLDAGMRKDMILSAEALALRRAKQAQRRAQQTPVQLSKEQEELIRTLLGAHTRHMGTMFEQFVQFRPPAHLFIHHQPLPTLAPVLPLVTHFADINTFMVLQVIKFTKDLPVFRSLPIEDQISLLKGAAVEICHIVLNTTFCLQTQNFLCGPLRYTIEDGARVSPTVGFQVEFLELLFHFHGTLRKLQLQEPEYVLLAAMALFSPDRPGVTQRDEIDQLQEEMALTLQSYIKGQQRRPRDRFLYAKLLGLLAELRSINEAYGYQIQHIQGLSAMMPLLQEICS
Procedure, shortened: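 HepG2 cells stably carrying hCAR and a CYP2B6-2.2kb luciferase reporter, seeded 4 hrs before compound (15 concentrations). Stimulated with 50 nM CITCO for 24 hr at 37 C. ONE-Glo luminescence read after 30 min at room temperature.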

[4] = biological target: Nuclear receptor subfamily 1 group I member 3 (Homo sapiens) (UniProt Q14994); assay: qHTS assay to identify small molecule agonists of the constitutive androstane receptor (CAR) signaling pathway (AID 1224839); note: nearly all actives have a fitted effect of over 15% in size; note: potency is the fitted concentration of half-maximal effect
Procedure, shortened: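 HepG2 cells stably co-transfected with hCAR and a CYP2B6-2.2kb luciferase reporter; compounds at 15 concentrations with 0.75 uM PK11195 present. After 24 hr at 37 C, luciferase read by ONE-Glo luminescence.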

[5] = qHTS assay to identify small molecule antagonists of the estrogen related receptor signaling pathway with the pleiotropic PPARgamma coactivator (PGC) from Tox21 10K library - cell viability counter screen (AID 1224840; active = well fitted cell-killing curve with a large enough effect in the repeat runs, not every such curve was filed as active; note: nearly all actives have a fitted effect of over 40% in size)
Procedure, shortened: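 PGC/ERR cells (2,000/well) plated 6 h, then compound-treated for 17.5 h at 37 C. Viability measured by CellTiter-Fluor fluorescence after 30 min at 37 C, multiplexed with the pathway assay.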

[6] = qHTS assay to identify small molecule antagonists of the estrogen related receptor signaling pathway with the pleiotropic PPARgamma coactivator (PGC) from Tox21 10K library (AID 1224841; call rule not given here; note: actives are mostly falling curves and most rising ones were filed inactive; nearly all actives have a fitted effect of over 50% in size; note: potency is the fitted concentration of half-maximal effect)
Procedure, shortened: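 PGC/ERR cell line, 2,000 cells/well, pre-incubated 6 hours at 37 C, then exposed to compounds for 18 hours at 37 C; luciferase read with One-Glo luminescence after 30 min at room temperature.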

[7] = biological target: Thyrotropin receptor (Homo sapiens) (UniProt P16473); assay: qHTS assay to identify small molecule agonists of the thyroid stimulating hormone receptor (TSHR) signaling pathway (AID 1224843; calls by dose curve; note: nearly all actives have a fitted effect of over 45% in size)
Sequence of Thyrotropin receptor (Homo sapiens) (P16473 whole entry, looked up): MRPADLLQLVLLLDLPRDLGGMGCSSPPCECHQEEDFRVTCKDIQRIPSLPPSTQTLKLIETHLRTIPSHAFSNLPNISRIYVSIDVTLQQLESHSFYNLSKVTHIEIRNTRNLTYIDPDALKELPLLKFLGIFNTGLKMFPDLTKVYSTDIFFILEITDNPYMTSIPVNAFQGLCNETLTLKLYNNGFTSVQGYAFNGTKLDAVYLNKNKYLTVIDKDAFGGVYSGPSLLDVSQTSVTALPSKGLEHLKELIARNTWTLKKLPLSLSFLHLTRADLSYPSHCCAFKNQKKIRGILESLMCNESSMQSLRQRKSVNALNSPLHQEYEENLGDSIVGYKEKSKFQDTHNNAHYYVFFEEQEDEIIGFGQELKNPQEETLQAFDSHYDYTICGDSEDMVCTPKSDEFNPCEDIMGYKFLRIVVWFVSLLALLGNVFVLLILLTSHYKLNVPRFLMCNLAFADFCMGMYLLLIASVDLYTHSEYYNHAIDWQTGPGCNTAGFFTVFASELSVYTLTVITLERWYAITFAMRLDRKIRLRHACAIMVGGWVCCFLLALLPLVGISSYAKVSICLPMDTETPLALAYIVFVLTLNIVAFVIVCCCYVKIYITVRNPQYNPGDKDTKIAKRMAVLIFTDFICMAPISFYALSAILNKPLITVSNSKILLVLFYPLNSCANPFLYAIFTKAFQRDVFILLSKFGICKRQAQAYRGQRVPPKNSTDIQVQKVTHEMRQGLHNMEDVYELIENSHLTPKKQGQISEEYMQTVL
Procedure, shortened: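 Cell line HEK293 with TSHR; density 800/well. Exposure 30 min RT. Readout HTRF cAMP (cAMP-d2/anti-cAMP-cryptate), 1 h RT before reading.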

[8] = qHTS assay to identify small molecule agonists of the hypoxia (HIF-1) signaling pathway - cell viability counter screen (AID 1224844; calls by dose curve; note: nearly all actives have a fitted effect of over 50% in size; note: potency is the fitted concentration of half-maximal effect)
Procedure, shortened: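 HRE-bla ME-180 cells, 2,000/well in 0.5% dialyzed FBS medium, treated 17 h at 37C with compounds. Viability read in the same wells as the bla reporter, by CellTiter-Glo luminescence after 30 min at room temperature.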

[9] = qHTS assay to identify small molecule agonists of H2AX (AID 1224845; active = well fitted activation curve with a large enough effect in the signal ratio in the repeat runs, not every such curve was filed as active; the % refers to the signal ratio)
Procedure, shortened: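 Wild-type CHO-K1 cells plated overnight, then exposed 3 hr at 37C to compounds at 15 concentrations (0.76% DMSO). Lysed, then HTRF anti-pH2AX(S139)-cryptate/anti-H2AX-d2 detection after 24 hr at room temperature; emissions 665 and 620 nm.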

[10] = qHTS assay to identify small molecule agonists of the hypoxia (HIF-1) signaling pathway (AID 1224846; active = well fitted activation curve with a large enough effect in the signal ratio in the repeat runs, not every such curve was filed as active; the % refers to the signal ratio)
Procedure, shortened: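 HRE-bla ME-180 beta-lactamase reporter cells in medium with 0.5% dialyzed FBS, pre-incubated 5 h then exposed to compounds 17 h at 37C, 5% CO2; reporter induction read with CCF4-AM FRET substrate.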

[11] = qHTS assay to identify small molecule antagonists of the estrogen related receptor (ERR) signaling pathway from Tox21 library (AID 1224848); note: nearly all actives have a fitted effect of over 50% in size; note: potency is the fitted concentration of half-maximal effect
Procedure, shortened: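 Screening used an ERR reporter line supplied by NTP, exposed for 18 h at 37 C to library compounds delivered in DMSO. Signal was luciferase luminescence developed with ONE-Glo at room temperature for 30 min.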

[12] = qHTS assay to identify small molecule agonists of the estrogen related receptor (ERR) signaling pathway from Tox21 library (AID 1224849; calls by dose curve; note: nearly all actives have a fitted effect of over 15% in size); details: ERR reporter cell line, ONE-Glo luciferase, 18 h; at 92.4 µM (top of the series) unless noted
Procedure, shortened: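 ERR reporter cells (NTP line) pre-incubated 6 hours at 37 C, then exposed to compounds for 18 hours at 37 C. ONE-Glo luciferase luminescence was read after 30 minutes at room temperature.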

[13] = qHTS RealTime-Glo MT Cell Viability Assay in HepG2 cells - 24 hour (AID 1224867); note: nearly all actives have a fitted effect of over 50% in size
Procedure, shortened: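 HepG2 cells (600/well) were dispensed with RealTime-Glo reagents, incubated 5 h at 37 °C, then treated with compounds in DMSO for up to 40 h. Nonlytic NanoLuc luminescence reflecting viable cells was read at each stated time point.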

[14] = qHTS RealTime-Glo MT Cell Viability Assay in HEK293 cells - 32 hour (AID 1224868); note: nearly all actives have a fitted effect of over 50% in size; note: potency is the fitted concentration of half-maximal effect
Procedure, shortened: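 HEK293 cells seeded with NanoLuc/prosubstrate reagent, rested 5 h at 37 C, then dosed and kept at 37 C up to 40 h. Nonlytic real-time luminescence from viable cells read at 0, 8, 16, 24, 32 and 40 h.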

[15] = A CellTox Green Cytotoxicity Assay to monitor cytotoxicity in HEK293 cells - 0 hour (AID 1224869); note: nearly all actives have a fitted effect of over 50% in size
Procedure, shortened: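 HEK293 cells, 600/well, were preincubated 5 hours and then exposed to compounds at 37 C for up to 40 hours. A cell-impermeant cyanine dye staining dead-cell DNA was read by fluorescence at 0, 8, 16, 24, 32 and 40 h time points.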

[16] = qHTS RealTime-Glo MT Cell Viability Assay in HepG2 cells - 40 hour (AID 1224870); note: nearly all actives have a fitted effect of over 50% in size
Procedure, shortened: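 HepG2 cells mixed with RealTime-Glo MT reagents (NanoLuc plus cell-permeant prosubstrate) were seeded at 600 cells/well, incubated 5 h at 37 C/5% CO2, then pinned with compounds in DMSO; nonlytic luminescence tracked viability during 40 h treatment.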

[17] = qHTS assay to identify small molecule antagonists of the estrogen related receptor (ERR) signaling pathway from Tox21 library - cell viability counter screen (AID 1224834); note: nearly all actives have a fitted effect of over 30% in size; note: potency is the fitted concentration of half-maximal effect
Procedure, shortened: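 ERR reporter cells, 2,000 per well, rested 6 h, then exposed to compound in DMSO for 17.5 hours at 37 C. Viability read as fluorescence after 30 min with CellTiter-Fluor.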

[18] = qHTS assay to identify small molecule agonists of H2AX - cell viability counter screen (AID 1224847; calls by dose curve; note: top concentration of the series differs between compounds; nearly all actives have a fitted effect of over 30% in size)
Procedure, shortened: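 CHO-K1 cells plated overnight at 37C, then exposed 3 h at 37C to compounds at 15 concentrations (0.76% DMSO final). Viability by CellTiter-Glo luminescence after 30 min at room temperature.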

[19] = qHTS assay to identify small molecule agonists of the constitutive androstane receptor (CAR) signaling pathway - cell viability counter screen (AID 1224836); note: nearly all actives have a fitted effect of over 45% in size; note: potency is the fitted concentration of half-maximal effect
Procedure, shortened: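 HepG2 cells stably carrying hCAR and a CYP2B6-2.2kb reporter; 15-concentration compounds plus PK11195 (final 0.75 uM), 23 hr at 37 C/5% CO2. Viability read by CellTiter-Fluor fluorescence.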

[20] = qHTS assay to identify small molecule agonists of the estrogen related receptor signaling pathway with the pleiotropic PPARgamma coactivator (PGC) from Tox21 10K library (AID 1224842); note: nearly all actives have a fitted effect of over 15% in size; note: potency is the fitted concentration of half-maximal effect
Procedure, shortened: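 PGC/ERR reporter cells (NTP line) were seeded 2,000 per well, rested 6 h at 37 C/5% CO2, then pin-dosed with compounds in DMSO for 18 h at 37 C; luciferase read by One-Glo luminescence after 30 min at room temperature.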

Structure (SMILES)	Potency [1]	Potency [2]	Potency [3]	Potency [4]	Potency [5]	Potency [6]	Potency [7]	Potency [8]	Potency [9]	outcome [10]	Potency [11]	activity change, positive = activation [12]	Potency [13]	Potency [14]	Potency [15]	Potency [16]	Potency [17]	Potency [18]	Potency [19]	Potency [20]
Oc1ccc(Cc2ccccc2)cc1	65.7 µM (active)	inactive	inactive	56.6 µM (active)	inactive	inactive	inactive	inactive	inactive	inactive	inactive	2.56%	inactive	36 µM (active)	inactive	inactive				
Cn1sccc1=O		inactive	24.3 µM (active)	inactive	inactive	inactive	inactive				48.6 µM (active)	-14.6% and -29.4%	inactive		inactive	inactive	inactive	inactive		
O=C(CC(=O)c1ccccc1)c1ccccc1	6.06 µM (active)	inactive			inactive	inactive	inactive	inactive		inactive	inactive	58.5% (active)	inactive		inactive	inactive		inactive	inactive	29.3 µM (active)
Nc1cnn([C@@H]2O[C@H](CO)[C@@H](O)[C@H]2O)c(=O)n1	inactive	inactive	inactive	inactive			inactive	inactive	inactive	inactive			inactive	inactive	inactive	inactive		inactive	inactive	
COc1ccc2[nH]c(S(=O)Cc3ncc(C)c(OC)c3C)nc2n1 (centres undefined)	inactive	inactive	inactive	26.6 µM (active)	inactive				inactive	inactive		-23.9% [at 42.5 µM]	inactive		inactive	inactive			inactive	
CCC(C)N(C)C(=O)c1cc2ccccc2c(-c2ccccc2Cl)n1 (centres undefined)	inactive	inactive			inactive			inactive	inactive				inactive		inactive	inactive			inactive	
O=C1c2cccc(O)c2C(=O)c2c(O)cc(CO)cc21	inactive	inactive		inactive	inactive	inactive	inactive	inactive	inactive	inactive		-22.2%	inactive		inactive	inactive		inactive	inactive	inactive
NC(N)=N/N=C/c1c(Cl)cccc1Cl	inactive	23.7 µM (active)	inactive	inactive		inactive		inactive	inactive		inactive	-17.6% [at 42.5 µM]	inactive	inactive	inactive	inactive		inactive	23.7 µM (active)	inactive
CC(=O)N(O)CCCCCNC(=O)CCC(=O)N(O)CCCCCNC(=O)CCC(=O)N(O)CCCCCN	inactive	inactive			inactive		inactive	inactive		inactive	26.6 µM (active)	-34.7% [at 42.5 µM]	inactive		inactive	inactive		inactive	inactive	
O=C1[C@H](CC[C@H](O)c2ccc(F)cc2)[C@@H](c2ccc(O)cc2)N1c1ccc(F)cc1	inactive	inactive	inactive	inactive		26.6 µM (active)	inactive		inactive	inactive	26.6 µM (active)	-42.1% [at 42.5 µM]	inactive	19 µM (active)	inactive	inactive		inactive	inactive	
Cc1cc(O)ccc1N				inactive		inactive	inactive			inactive		-16.6%	inactive		inactive	inactive	15.4 µM (active)			
CCOC(=O)C1=C(C)NC(C)=C(C(=O)OC)C1c1cccc([N+](=O)[O-])c1 (centres undefined)	inactive	inactive	inactive	inactive	inactive		inactive		inactive	inactive					inactive			inactive	inactive	
CN(C)CCCOc1nn(Cc2ccccc2)c2ccccc12	inactive	inactive	inactive		inactive	inactive	inactive			inactive	inactive	-2.65% [at 42.5 µM]	inactive		inactive			inactive		inactive
O=C(O)c1cccc(N(Cc2cccnc2)c2ccc(OC(F)F)c(OC(F)F)c2)c1	inactive	inactive	inactive	inactive	inactive	inactive				inactive	61.1 µM (active)	-33.2%		inactive	inactive			inactive	inactive	inactive
CCCCCCc1ccc(N)cc1		inactive	inactive	inactive	inactive	inactive	inactive	inactive		inactive		-26.6%	inactive		inactive	inactive			inactive	inactive
CCOc1ccc2[nH]cc(C(=O)NCc3ccccc3)c(=O)c2n1	inactive	inactive			inactive		inactive	inactive	inactive	inactive	24.3 µM (active)	-48.4%	inactive	inactive	inactive	inactive			inactive	inactive
CCCC(C)C	inactive	inactive			inactive		inactive	inactive		inactive			inactive		inactive	inactive			inactive	
CCN(CC)CCNC(C(=O)OCCC(C)C)c1ccccc1 (centres undefined)	inactive	inactive		inactive	inactive	inactive	inactive		inactive	inactive	inactive	0.0727% [at 42.5 µM]	inactive		inactive	inactive		inactive	inactive	
COc1ccc([C@@H]2Sc3ccccc3N(CCN(C)C)C(=O)[C@@H]2OC(C)=O)cc1	inactive	inactive			inactive		inactive	21.3 µM (active)	inactive		16.8 µM (active)	-33.7% [at 42.5 µM]	inactive		inactive	inactive		inactive	inactive	
